Bioassay records from PubChem.
Hits are enriched below; roughly 6.5% of the tested compounds scored in any of these assays.
VACV Venus inh: qHTS for Stage-Specific Inhibitors of Vaccinia Orthopoxvirus: Venus Reporter Primary qHTS | hit rate 0.46% among 330,000 | Potency, µM (titrated, usually from 36.5 µM), actives largely listed as inhibitors | Vaccinia virus Venus reporter expression, fluorescence; calls by dose curve; tested in A549 cells; also: nearly all actives have a fitted effect of over 30% in size
HCMV inh: qHTS Assay for inhibitors of the human cytomegalovirus (HCMV) | HFF cells, HCMV-luciferase reporter, 72 h; stronger effect = lower value | activity change, negative = inhibition, % at 57.5 µM | hit rate 4.5% among 410,000 | AID 1259415, 2018; in the data active = activity change below about -60%; inconclusive = no clear call, values can overlap the other calls; inactive = above about -39%
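After 16 h attachment at 37C, HFF cells received test compound and HCMV-luciferase (1 PFU/cell); reporter luminescence read 72 h later, data normalized against buffer-only and known inhibitor Salinomycin.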
Marburg entry inh: qHTS for inhibitors of binding or entry into cells for Marburg Virus; Potency, µM (highest dose often 37.8 µM), hits mostly inhibitors; Marburg virus pseudotyped entry inhibition, cell reporter; hit rate 1.8% among 300,000; AID 540276, 2011; calls by dose curve; tested in HEK293 cells
FMDV antiviral: High Throughput Screening for Foot and Mouth Disease Virus Antivirals; hit rate 1.2% among 410,000; Potency, µM (doses to about 57.9 µM), actives largely listed as inhibitors; FMDV antiviral cell-based qHTS; calls by dose curve; tested in HEK293T cells; also: read-out not given here; nearly all actives have a fitted effect of over 45% in size
VACV mCherry inh: qHTS for Stage-Specific Inhibitors of Vaccinia Orthopoxvirus: mCherry Reporter Primary qHTS; Vaccinia virus mCherry reporter infection, fluorescence; Potency, µM (top dose mostly 36.5 µM), most hits filed as inhibitors; hit rate 0.63% among 310,000; AID 720579, 2013; calls by dose curve; tested in A549 cells; also: nearly all actives have a fitted effect of over 35% in size
LASV entry inh: qHTS for Inhibitors of binding or entry into cells for Lassa Virus. Lassa virus pseudotype entry inhibition, cell reporter. Potency, µM (titrated, usually from 37.9 µM), actives largely listed as inhibitors. hit rate 1.2% among 300,000. AID 540256, 2011; calls by dose curve; tested in HEK293 cells; also: nearly all actives have a fitted effect of over 50% in size
Of the large screens only hits and unclear results are named; the others gave an inactive call; ! = not confirmed by another sample.

COCC(C)N1C(=O)Cc2c1nc(N)c1c(N)nc(N3CCN(c4ccccc4F)CC3)c(C#N)c21 (stereo not given)	HCMV inh inconclusive, Marburg entry inh 16.4µM, FMDV antiviral 31.6µM, VACV mCherry inh inconclusive, LASV entry inh inconclusive
COC(=O)c1ccccc1-c1ccc(/C=N/Nc2nc(N3CCCC3)nc(N3CCCC3)n2)o1	Marburg entry inh inconclusive, FMDV antiviral 22µM, LASV entry inh inconclusive
O=C1CN(S(=O)(=O)c2cc(Cl)ccc2Cl)c2ccccc2N1	none
CCN(CC)c1cc(C)c2cc(NC(=O)c3cccc(OC)c3)ccc2n1	HCMV inh -70.9, Marburg entry inh inconclusive, LASV entry inh inconclusive
CCOC(=O)c1sc(NC(=S)NC(=O)c2ccccc2)c(C(=O)OCC)c1C	none
CCC(C)(C)n1nnnc1C(c1cc2ccc(OC)cc2[nH]c1=O)N1CCc2ccccc2C1 (stereo not given)	HCMV inh -75 (no result: VACV Venus inh, VACV mCherry inh)
CCc1ccccc1N1C(=O)N(Cc2ccc(C#N)cc2)c2ccccc2S1(=O)=O	none (no result: Marburg entry inh)
O=C(N/N=C/c1ccc([N+](=O)[O-])o1)c1cc(-c2ccc(-c3ccccc3)cc2)nc2ccccc12	HCMV inh -99, Marburg entry inh inconclusive, FMDV antiviral inconclusive, VACV mCherry inh inconclusive, LASV entry inh inconclusive
CCOCCCNC(=O)c1cn(CC)c2ccc(S(=O)(=O)N(C)C3CCCCC3)cc2c1=O	none (no result: VACV Venus inh, Marburg entry inh, VACV mCherry inh, LASV entry inh)
CC(C)C[C@H](NC(=O)C1CC(=O)N(c2ccc(F)cc2)C1)C(=O)N1CCCCC1 (stereo not given in full)	none
Cc1sc2ccccc2[n+]1CC(=O)c1ccc(F)cc1	none (no result: HCMV inh, Marburg entry inh, FMDV antiviral, LASV entry inh)
CCCC(c1nnnn1C(C)(C)CC)N(Cc1ccco1)Cc1cc2ccc(OC)cc2[nH]c1=O (stereo not given)	VACV Venus inh inconclusive, Marburg entry inh 13µM, VACV mCherry inh inconclusive, LASV entry inh inconclusive
COC(=O)CC=C[C@@H](C)[C@@H](C=NOC[C@@H](C)[C@H](OCc1ccccc1)C(C)C)NS(=O)(=O)c1ccc(C)cc1	none (no result: VACV Venus inh, HCMV inh, FMDV antiviral, VACV mCherry inh)
Cc1ccccc1CN1[C@H](C)[C@@H](c2ccccc2)Oc2c(Cl)cccc2S1(=O)=O	none (no result: VACV Venus inh, HCMV inh, Marburg entry inh, FMDV antiviral, VACV mCherry inh)
CCCCCCCCCC[N+](C)(C)CC/C=C1/c2ccccc2Sc2ccc(Cl)cc21	VACV Venus inh 11µM, FMDV antiviral inconclusive, VACV mCherry inh inconclusive (no result: HCMV inh, Marburg entry inh, LASV entry inh)
COc1ccc(NC(=O)C2Cc3c(-c4cccc(F)c4)ccnc3O2)cc1 (stereo not given)	HCMV inh -81.4 (no result: Marburg entry inh, LASV entry inh)
COc1ccc(C(CCN2CCCCC2)c2c(OC)cc(OC)c3c(-c4ccccc4)cc(=O)oc23)cc1 (stereo not given)	VACV Venus inh 14.1µM (no result: Marburg entry inh, LASV entry inh)
Cc1ccc2sc(N(CCCN(C)C)C(=O)c3ccc(Br)s3)nc2c1C	Marburg entry inh 15µM, VACV mCherry inh inconclusive, LASV entry inh inconclusive
Cc1cc(C)cc(NC(=O)c2cccc(N3C(=O)C4C5C=CC(C5)C4C3=O)c2)c1 (stereo not given)	Marburg entry inh inconclusive
CCc1ccccc1NC(=O)Cn1ccn(-c2cc(C)cc(C)c2)c(=O)c1=O	HCMV inh -64.0 (no result: Marburg entry inh)
O=S(=O)(NCCc1csc(-c2cccnc2)n1)c1cc(F)ccc1F	HCMV inh -60.7
Cn1c(=O)c2c(nc(NCCc3ccccc3)n2Cc2ccc(Cl)cc2)n(C)c1=O	VACV Venus inh inconclusive, HCMV inh -82, FMDV antiviral inconclusive, VACV mCherry inh inconclusive
COc1ccc(C(=O)Nc2ccccc2Cc2ccccc2)c(OC)c1	HCMV inh -71, VACV mCherry inh inconclusive
O=C(c1noc2c1CCCC2)N1CCc2c([nH]c3ccccc23)C1c1ccccn1 (stereo not given)	HCMV inh -62, Marburg entry inh inconclusive
CC[C@@]1(C(=O)OC)N[C@H](CN(C)C(=O)Nc2ccccc2)[C@@H]2C(=O)N(C)C(=O)[C@@H]21	FMDV antiviral 4.47µM (no result: Marburg entry inh, LASV entry inh)
CC1(Cc2cc(Cl)ccc2C(F)(F)F)C(=O)Nc2ccc(-c3ccc(F)c(Cl)c3)cc21 (stereo not given)	HCMV inh -62.7 (no result: Marburg entry inh, LASV entry inh)
CN(CCOc1ccccc1)C(=S)Nc1ccc(OC(F)F)cc1	none
CC(C)CC(NC(=O)OCc1ccccc1)C(=O)NC(Cc1c[nH]c2ccccc12)C(=O)O (stereo not given)	none (no result: HCMV inh, Marburg entry inh, LASV entry inh)
Cc1cccc(N2CCN(C(=O)C3CCC(CNS(=O)(=O)c4cccs4)CC3)CC2)c1C (stereo not given)	VACV Venus inh inconclusive, HCMV inh -60.6, Marburg entry inh inconclusive, VACV mCherry inh inconclusive, LASV entry inh inconclusive
